Test results taken from PubChem BioAssay (NCI).
About 79,000 compounds went through this panel and 15% of them were active in at least one assay; those are over-represented in the sample as a whole. Cut-off read from the data, not from the text of the source: active = growth inhibition above about 70%; inactive = the rest.

How the values were obtained:
[1] = NCI Yeast Anticancer Drug Screen. Data for the rad50 strain (AID 155);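 note: 0% = growth of vehicle-only cultures of the same strain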; settings: S. cerevisiae rad50 strain growth inhibition; at 50.0 µM; stronger effect = higher value
Summary of the method: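 Yeast carrying a defined DNA repair defect were exposed to test compounds, and growth was compared with vehicle-treated controls to give percent inhibition.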

[2] = NCI Yeast Anticancer Drug Screen. Data for the mec2-1 strain (AID 157); settings: S. cerevisiae mec2-1 strain, at 50.0 µM, stronger effect = higher value
Summary of the method: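 Strain: mec2-1 (DNA repair/cell cycle alteration). Compound exposure, then growth measured; inhibition expressed relative to vehicle.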

[3] = NCI Yeast Anticancer Drug Screen. Data for the sgs1 mgt1 strain (AID 161);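 note: 0% = growth of cultures given vehicle only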; settings: S. cerevisiae sgs1 mgt1 strain, at 50.0 µM, stronger effect = higher value
Summary of the method: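 Mutant yeast exposed to compound; growth scored against vehicle-only wells.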

[4] = NCI Yeast Anticancer Drug Screen. Data for the cln2 rad14 strain (AID 165);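 note: 0% = growth equal to vehicle treated cultures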; settings: S. cerevisiae cln2 rad14 strain, at 50.0 µM, stronger effect = higher value
Summary of the method: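 Compounds are applied to the cln2 rad14 yeast strain, and growth is then compared with that of vehicle-treated cultures to give inhibition.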

[5] = NCI Yeast Anticancer Drug Screen. Data for the bub3 strain (AID 167); settings: S. cerevisiae bub3 mutant strain, at 50.0 µM, stronger effect = higher value
Summary of the method: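 Compounds were applied to a genetically altered yeast strain carrying a cell-cycle control defect. Growth inhibition was scored against vehicle-treated controls.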

[6] = NCI Yeast Anticancer Drug Screen. Data for the mlh1 rad18 strain (AID 175); settings: S. cerevisiae mlh1 rad18 strain growth inhibition; at 50.0 µM; stronger effect = higher value
Summary of the method: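 Read-out is yeast growth inhibition, calculated against vehicle-only controls. The compound was applied to a strain engineered with DNA damage repair alterations.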

Measured: growth inhibition

COc1cc(N)c2c(c1)SC(c1ccccc1)C(=O)N2 (stereo not drawn)
inactive: [1] -23.6% | [2] 4.25% | [3] 1% | [4] 14.1% | [5] 32.6% | [6] 15.7%

COc1cc(C(=O)NOCc2cccc(C(F)(F)F)c2)cc(OC)c1OC
inactive: [1] 39.8% | [2] -11.2% | [3] 15.9% | [4] -14.8% | [5] 2.5% | [6] 6.25%

COC(=O)c1cn2ccc3ccccc3c2c1C(=O)OC
inactive: [1] -3.95% | [2] 2.15% | [3] 9% | [4] -0.25% | [5] -15.7% | [6] 15.5%

COC1OC(=O)c2ccccc21 (stereo not drawn)
inactive: [1] 12.2% | [2] -16.2% | [3] -2.1% | [4] -0.7% | [5] -2.45% | [6] 12.8%

O=C[C@@H](CO)O[C@H](C=O)c1c[nH]c(=O)[nH]c1=O
inactive: [1] -24.1% | [2] -13.2% | [3] -23.9% | [4] -10.5% | [5] -36.5% | [6] -54.5%

COc1cc(C2c3cc4c(cc3OC(C)(OC)C2C(C)=O)OCO4)cc(OC)c1O (stereo not drawn)
inactive: [1] 4.05% | [2] -6.25% | [3] -24.6% | [4] -2.9% | [5] -1.2% | [6] -0.35%

CCCCN(CCCC)C1=Nc2ccccc2-n2c(nnc2C(=O)OCC)C1
inactive: [1] 24.4% | [2] 44.5% | [3] 22.9% | [4] 15.2% | [5] 52% | [6] 50.4%

CCOC(=O)C(CC(c1ccc2c(c1)OCO2)C(C(=O)OCC)[N+](=O)[O-])C(=O)OCC (stereo not drawn)
inactive: [1] 61.2% | [2] 23.9% | [3] 58.6% | [4] 27.3% | [5] 15.6% | [6] 39.3%

CCCCCCCCCSc1nc2ccc(N=Cc3ccccc3O)cc2s1
inactive: [1] -2.85% | [2] -6.8% | [3] -23.5% | [4] -10.1% | [5] 1.3% | [6] -40.6%

OC(c1cc(C(F)(F)F)nc2c(Cl)cc(Cl)cc12)C1CCCCN1 (stereo not drawn)
inactive: [1] 7.2% | [2] -22.4% | [3] -5% | [4] -3.4% | [5] 8.75% | [6] 22.9%

C=C(C)c1ccc(B2Nc3ccccc3N2)cc1
inactive: [1] 53.6% | [2] 30.2% | [3] 45.6% | [4] 18.8% | [5] 40.8% | [6] 58.5%

CC1(C)C/C(=C/c2ccccc2)C(=O)O1
inactive: [1] -14.6% | [2] -6.95% | [3] -3.45% | [4] -31.5% | [5] -4.05% | [6] -19.3%

CCC(CC)C1CC[N-]CC1.CCC(CC)C1CC[N-]CC1.CCC(CC)C1CC[N-]CC1.CCC(CC)C1CC[N-]CC1.N#C[S-].N#C[S-].[Co]
inactive: [1] 16.4% | [2] 15.1% | [3] 3.1% | [4] 13.8% | [5] 19.4% | [6] 29.7%

O=[N+]([O-])c1nccn1CCCl
inactive: [1] 20.1% | [2] -3.75% | [3] 2.35% | [4] -26.1% | [5] -9.85% | [6] -1.7%

O=CNC(NC=O)c1ccccc1[N+](=O)[O-]
inactive: [1] 29.9% | [2] 20.8% | [3] 30.1% | [4] 0.65% | [5] 52.5% | [6] 28.6%

c1ccc(CNc2ncncc2-c2ccccc2)cc1
inactive: [1] 2.75% | [2] 3.85% | [3] 17.4% | [4] 9.1% | [5] 1.6% | [6] 5.15%

CCOC1CCC=CO1 (stereo not drawn)
inactive: [1] -9.65% | [2] 3.7% | [3] 39% | [4] 28.7% | [5] -21.9% | [6] 39.6%

COc1ccc(CCN2C(=O)C(=O)N(C(C)C)C2=O)cc1OC
inactive: [1] 7.9% | [2] 1.6% | [3] 13% | [4] 16.4% | [5] 4.85% | [6] 14.7%

CCCC(C)(C)CO
inactive: [1] 1.75% | [2] 1.35% | [3] -1.85% | [4] 5.6% | [5] 9.3% | [6] 5.75%

CC(=O)Oc1cc2c(cc1OC(C)=O)C(=O)c1cc3c(cc1C2=O)OCO3
inactive: [1] -31.7% | [2] -10.9% | [3] -1.3% | [4] -17.2% | [5] -6.5% | [6] -12%

Cc1cc(O)c2c(c1)C(=O)c1c(-c3ccc(O)c4c3C(=O)c3c(O)c(C)cc(O)c3C4=O)ccc(O)c1C2=O
inactive: [1] -30.7% | [2] -19.8% | [3] -17.1% | [4] 9.05% | [5] -26.8% | [6] -24.4%

O=C(O)[C@H]1C[C@H](O)CCN1
inactive: [1] -30.4% | [2] -8.65% | [3] -34.2% | [4] 1.25% | [5] -3.85% | [6] -10.6%

N#Cc1cnn(-c2ccc([N+](=O)[O-])cc2)c1N
inactive: [1] 14.8% | [2] -16.6% | [3] 3.85% | [4] -26.6% | [5] 1.7% | [6] 20.5%

CC1=CC(=O)OC1=O
inactive: [1] 4.9% | [2] 15% | [3] 2.15% | [4] 8.9% | [5] 5.9% | [6] 22%

O=c1[nH]nc(-c2ccc3c(c2)Cc2ccccc2-3)c2ccccc12
inactive: [1] 12.8% | [2] -0.15% | [3] -23.9% | [4] -1.95% | [5] 10.3% | [6] 17.5%

CC(NCCOc1ccccc1)c1ccccc1 (stereo not drawn)
inactive: [1] 9.1% | [2] 33.4% | [3] 3.2% | [4] 10.7% | [5] -0.75% | [6] 9.25%

COC(=O)c1c2c(cc3c1CC1(Cc4cc5c(cc4C1)CCCC5)C3)CCCC2
inactive: [1] -6.3% | [2] -16.4% | [3] -21.9% | [4] 12.3% | [5] -5.8% | [6] 7.35%

O=C(Nc1cc(Cl)ccc1Cl)c1ccccc1Cl
inactive: [1] 2.9% | [2] -6.7% | [3] 14.8% | [4] 8.85% | [5] 19.9% | [6] 20.5%

CO[Si](C)(OC)c1ccccc1
inactive: [1] -0.6% | [2] -23.8% | [3] -32.1% | [4] 13.2% | [5] -25.8% | [6] 2.75%

CC(c1ccc([N+](=O)[O-])cc1)n1cnc2c(N(CCO)CCO)ncnc21 (stereo not drawn)
inactive: [1] 6.3% | [2] -1.15% | [3] -13.7% | [4] -3.7% | [5] -12.2% | [6] -0.5%

CN(C)c1ccc(/C=N\N=C\c2ccco2)cc1
inactive: [1] 7.65% | [2] -3.2% | [3] 22.6% | [4] -40.2% | [5] -7.55% | [6] 10.1%

Cc1nc(C(N)=O)c(=O)[nH]c1C
inactive: [1] 2.25% | [2] 2.3% | [3] 8% | [4] -22.9% | [5] 2.65% | [6] 13.7%

COc1ccc(C(CCl)(CCl)c2ccc(OC)c(C)c2)cc1C
inactive: [1] -23.3% | [2] -74.1% | [3] -30.2% | [4] -4.05% | [5] 5.3% | [6] -20.4%

Cn1c(=O)c2c(ncn2CCNC(c2ccccc2)c2ccc(Br)cc2)n(C)c1=O (stereo not drawn)
inactive: [1] 4.55% | [2] 1.55% | [3] 11.3% | [4] -35.3% | [5] 24.1% | [6] 13.6%

CC1=CC(=O)N(NC(N)=O)C1=O
inactive: [1] -11.4% | [2] -2.9% | [3] -9.5% | [4] -27.9% | [5] -16.4% | [6] 2.15%

CCCCn1c(CCC)nc([N+](=O)[O-])c1Sc1ncn[nH]1
inactive: [1] -4.15% | [2] 6.15% | [3] -28.4% | [4] -1% | [5] -20.2% | [6] 8.6%

COc1c(OC)c(C2(O)C(=O)N(C)c3ccccc32)c2c(c1C1(O)C(=O)N(C)c3ccccc31)OCO2 (stereo not drawn)
inactive: [1] 4.25% | [2] 1.7% | [3] -14.9% | [4] 1.2% | [5] 3.05% | [6] 22.9%

O=C(CCN1CCCCC1)Nc1ccc2sc3ccccc3c(=O)c2n1
inactive: [1] 51.9% | [2] -19.7% | [3] -0.6% | [4] 9.1% | [5] 11.1% | [6] 10.7%
